Results from PubChem BioAssay.
Values without a mark were called inactive. For some assays here: Measured potencies and affinities stand elsewhere. The source made the active and inactive calls. Unless noted, no rule for the calls is given here.

Assays:
[1] = antimalarial activity against Dd2 strain (AID 2302;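 active = growth inhibition above 50% at the single 2 µM test dose, taken to imply half-maximal potency below 2 µM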;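 also: 0% = DMSO untreated growth and 100% = chloroquine plus artemisinin killed control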); conditions: P. falciparum Dd2 in RBCs, LDH growth readout, 72 h; at 2 µM; hits give high values
[2] = human hepatoma cell viability loss – ATP luminescence, cytotoxicity control for P. falciparum antimalarial project, primary screen (AID 2303;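 active = inhibition above 50%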;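 also: 0% = DMSO wells and 100% = digitonin-killed cells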); conditions: HepG2 viability, 24-48 h, at 10 µM, hits give high values
[3] = target: L-lactate dehydrogenase (Plasmodium falciparum (isolate CDC / Honduras)) (UniProt Q27743); assay: PfLDH activity inhibition – cell lysate, 3D7 strain, counter-screen for P. falciparum growth inhibition project (AID 2304);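 also: 0% = vehicle and 100% = reference inhibitor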; conditions: P. falciparum 3D7 crude extract, LDH APAD/NBT absorbance; at 2 µM; hits give high values
[4] = inhibition of 3D7 malaria parasite growth – strain 3D7 (AID 2306);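 also: 0% = DMSO wells and 100% = chloroquine plus artemisinin control wells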; conditions: P. falciparum 3D7 erythrocytic growth, LDH absorbance, 72 h; at 2 µM; hits give high values
[5] = target: Calcium-dependent protein kinase 1 (Plasmodium falciparum (isolate 3D7)) (UniProt P62344); assay: PfCDPK1 kinase inhibitors, biochemical, TCAMS library (AID 1159585; cut-off not given, nearly all actives have IC50 up to about 0.98 µM;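 also: inhibitors leave more ATP so luminescence rises with inhibition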); conditions: recombinant PfCDPK1, Kinase-Glo ATP depletion luminescence
[6] = target: Plasmodium falciparum protein kinase 6 (PK6, PF3D7_1337100) (UniProt Q8IDW1); assay: PfPK6 kinase inhibitors, biochemical, TCAMS library (AID 1159586); conditions: recombinant PfPK6, Kinase-Glo ATP depletion luminescence
[7] = target: Protein kinase 7 (PK7), Plasmodium falciparum 3D7 (PF3D7_0213400) (UniProt Q7YTF7); assay: inhibition of Plasmodium PK7 catalytic activity – biochemical, TCAMS antimalarial set, Kinase-Glo luminescence (AID 1159587); conditions: recombinant PfPK7, Kinase-Glo ATP depletion luminescence
[8] = target: Calcium-dependent protein kinase 4 (Plasmodium falciparum (isolate 3D7)) (UniProt Q8IBS5); assay: PfCDPK4 kinase inhibitors, biochemical, TCAMS library (AID 1159588; cut-off not given, nearly all actives have IC50 up to about 0.91 µM); conditions: recombinant PfCDPK4, Kinase-Glo ATP depletion luminescence
Sequence of Calcium-dependent protein kinase 4 (Plasmodium falciparum (isolate 3D7)) (Q8IBS5 whole entry, looked up): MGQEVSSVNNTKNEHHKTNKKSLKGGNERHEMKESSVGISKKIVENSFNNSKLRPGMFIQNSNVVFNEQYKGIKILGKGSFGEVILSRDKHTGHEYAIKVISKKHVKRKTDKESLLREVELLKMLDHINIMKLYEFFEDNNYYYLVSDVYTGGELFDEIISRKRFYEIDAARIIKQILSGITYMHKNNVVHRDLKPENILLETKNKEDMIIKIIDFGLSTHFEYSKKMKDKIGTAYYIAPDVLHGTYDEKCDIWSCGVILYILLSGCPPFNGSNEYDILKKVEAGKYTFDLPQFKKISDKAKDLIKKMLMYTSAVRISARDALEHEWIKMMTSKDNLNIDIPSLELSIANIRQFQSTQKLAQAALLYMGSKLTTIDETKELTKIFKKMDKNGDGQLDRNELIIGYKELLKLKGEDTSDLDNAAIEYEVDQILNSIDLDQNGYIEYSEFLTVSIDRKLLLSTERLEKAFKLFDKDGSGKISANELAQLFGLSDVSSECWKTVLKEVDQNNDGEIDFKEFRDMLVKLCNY

Sequence of L-lactate dehydrogenase (Plasmodium falciparum (isolate CDC / Honduras)) (Q27743 whole entry, looked up): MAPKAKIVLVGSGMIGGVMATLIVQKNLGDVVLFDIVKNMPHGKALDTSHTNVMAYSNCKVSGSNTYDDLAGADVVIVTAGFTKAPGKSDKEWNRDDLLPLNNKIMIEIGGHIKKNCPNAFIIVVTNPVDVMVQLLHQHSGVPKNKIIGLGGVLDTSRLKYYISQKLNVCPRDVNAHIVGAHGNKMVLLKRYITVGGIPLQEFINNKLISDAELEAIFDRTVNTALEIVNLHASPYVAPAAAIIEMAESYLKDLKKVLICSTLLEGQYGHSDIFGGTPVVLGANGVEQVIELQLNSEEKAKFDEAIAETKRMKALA
Sequence of Plasmodium falciparum protein kinase 6 (PK6, PF3D7_1337100) (Q8IDW1 1-305): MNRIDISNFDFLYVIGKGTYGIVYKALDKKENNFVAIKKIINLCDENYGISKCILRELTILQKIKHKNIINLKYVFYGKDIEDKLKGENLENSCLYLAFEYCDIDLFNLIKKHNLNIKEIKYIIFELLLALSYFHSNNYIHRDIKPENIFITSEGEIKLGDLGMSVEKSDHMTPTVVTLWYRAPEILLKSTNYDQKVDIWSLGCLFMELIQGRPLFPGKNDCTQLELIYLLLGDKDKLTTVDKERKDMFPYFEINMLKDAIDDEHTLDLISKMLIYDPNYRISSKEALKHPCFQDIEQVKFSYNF
Sequence of Protein kinase 7 (PK7), Plasmodium falciparum 3D7 (PF3D7_0213400) (Q7YTF7 1-343): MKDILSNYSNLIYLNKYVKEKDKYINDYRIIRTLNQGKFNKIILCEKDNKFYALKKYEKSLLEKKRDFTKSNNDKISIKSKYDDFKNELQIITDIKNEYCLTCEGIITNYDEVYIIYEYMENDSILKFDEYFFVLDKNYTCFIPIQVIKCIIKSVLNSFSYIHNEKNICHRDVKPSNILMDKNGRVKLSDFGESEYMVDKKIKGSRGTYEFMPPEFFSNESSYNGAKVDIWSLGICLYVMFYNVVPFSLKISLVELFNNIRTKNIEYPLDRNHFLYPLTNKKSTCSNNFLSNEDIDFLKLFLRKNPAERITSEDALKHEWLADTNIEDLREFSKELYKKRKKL
Sequence of Calcium-dependent protein kinase 1 (Plasmodium falciparum (isolate 3D7)) (P62344 whole entry, looked up): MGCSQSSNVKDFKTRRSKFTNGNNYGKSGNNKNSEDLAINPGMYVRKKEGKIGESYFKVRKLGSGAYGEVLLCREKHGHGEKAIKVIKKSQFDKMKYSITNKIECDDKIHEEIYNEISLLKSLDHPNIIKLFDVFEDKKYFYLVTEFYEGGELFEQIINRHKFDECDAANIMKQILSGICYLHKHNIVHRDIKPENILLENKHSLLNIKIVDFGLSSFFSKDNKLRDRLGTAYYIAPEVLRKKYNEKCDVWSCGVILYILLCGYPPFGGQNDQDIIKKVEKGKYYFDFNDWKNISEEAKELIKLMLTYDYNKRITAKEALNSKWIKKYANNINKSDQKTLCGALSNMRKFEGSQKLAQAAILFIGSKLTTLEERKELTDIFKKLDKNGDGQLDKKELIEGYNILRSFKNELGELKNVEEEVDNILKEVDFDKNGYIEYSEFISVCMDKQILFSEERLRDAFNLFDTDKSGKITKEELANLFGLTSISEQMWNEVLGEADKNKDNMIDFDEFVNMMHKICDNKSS

Row | SMILES | growth inhibition [1] | inhibition [2] | inhibition [3] [%] | growth inhibition [4] | outcome [5] | outcome [6] | outcome [7] | outcome [8]
1 | Cc1ccc(NC(=O)c2ccc3ncccc3c2)cc1OC1CCN(CCC(C)C)C1 (stereo not given) | 62% (active) | 5% | -4 | 98% (active) | inactive | inactive | inactive | inactive
2 | CC(C)c1ccc(CN(C)CCCCNC(=O)c2ccc(NC(=O)c3ccc(Cl)cc3)cc2)cc1 | 0% | 17% | 0 | 92% (active) | inactive | inactive | inactive | inactive
3 | CCCN1CCN(CCCNC(=O)c2cc3c(-c4ccc(Cl)cc4)nn(C)c3s2)CC1 | 20% | 46% | -3 | 88% (active) | inactive | inactive | inactive | inactive
4 | COc1ccc(-c2nonc2NC(=O)c2cccc(Cl)c2)cc1OC | 63% (active) | 41% | 4 | 98% (active) | inactive | inactive | inactive | inactive
5 | Brc1cc2c(cc1C=NNc1nc(Nc3ccccc3)nc(Nc3ccccc3)n1)OCO2 | 32% | -7% | 1 | 100% (active) | inactive | inactive | inactive | inactive
6 | CC(C)(C)NC(=O)C(c1ccc(F)cc1)N(C(=O)c1ccc(CN2CCOCC2)o1)c1ccc(C2CCCCC2)cc1 (stereo not given) | 68% (active) | 0% | -12 | 87% (active) | inactive | inactive | inactive | inactive
7 | CCCCCOc1ccc(C(=NC)N(CCCCC)CCCCC)c2ccccc12 | 80% (active) | 70% (active) | 3 | 96% (active) | inactive | inactive | inactive | inactive
8 | O=C(N[C@H]1CCN(Cc2ccc(OCCCN3CCCCC3)cc2)C1)c1ccc2ccccc2c1 | 32% | 8% | 5 | 97% (active) | inactive | inactive | inactive | inactive
9 | COc1cc(NCCCNCC2c3ccccc3Oc3ccccc32)nc2ccccc12 | 66% (active) | 99% (active) | -9 | 99% (active) | inactive | inactive | inactive | inactive
10 | Cc1ccc(NC(C)C(=O)Nc2ccc(C#N)cc2)cc1S(=O)(=O)N1CCCCC1 (stereo not given) | 92% (active) | 11% | 1 | 92% (active) | inactive | inactive | inactive | inactive
